These results are taken from PubChem BioAssay.

Where “and” joins values, the source holds several entries; their conditions need not be identical. Equal entries are not always repeated. Calls of active or inactive are those of the source. No stated cut-off is given here; in the data, active means parasite load remaining mostly below about 12% (no sharp cut-off); inactive means mostly above about 10%.

The test can be described thus: P. berghei load reduction in hepatocytes – cell-based, HepG2, luciferase luminescence, HepG2 viability, primary screen (AID 624349).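 Further: 100% = mean of DMSO negative control wells on the same plate.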 The conditions noted are these: P. berghei liver stage in HepG2, luciferase luminescence, concentration not given here; parasite load remaining: stronger effect = lower value; viability: measured here: HepG2 viability without parasites.
`C=CC[C@@H]1/C=C(\C)C[C@H](C)C[C@H](OC)[C@H]2O[C@@](O)(C(=O)C(=O)N3CCCC[C@H]3C(=O)O[C@H](/C(C)=C/[C@@H]3CC[C@@H](O)[C@H](OC)C3)[C@H](C)[C@@H](O)CC1=O)[C@H](C)C[C@@H]2OC`: the parasite load remaining was 58.3% (inactive) and the viability is 97.1%.

As to `N#CC(c1ccc(Cl)cc1)c1c(Cl)cc(-n2ncc(=O)[nH]c2=O)cc1Cl` (stereo not given), the parasite load remaining is 30.6% (inactive) and the viability turned out to be 99%.

Consider `CC(C)NC[C@H](O)COc1cccc2ccccc12`, for which the viability is 78.7% and 93.4% and 161%; the parasite load remaining is 76% (inactive) and 69.1% (inactive) and 147% (inactive).

In the case of `COc1ccc(C2Sc3ccccc3N(CCN(C)C)C(=O)C2OC(C)=O)cc1` (stereo not given), the parasite load remaining was 163% (inactive) and 58.1% (inactive); the viability is 88.6% and 96.1%.

In the case of `C[C@]12CCC3c4ccc(O)cc4CCC3C1CCC2=O` (stereo not given in full), the viability was 75.2% and 91.3%; the parasite load remaining was 83.7% (inactive) and 77.8% (inactive).

A word on the viability: it is a read-out of living cells in per cent, often relative to untreated cells.
